# Source: PubChem BioAssay (Tox21)
# Inconclusive results are not listed. Unmarked numbers belong to inactive results. Calls of active or inactive are those of the source. Calls follow the shape of the dose curve; as a rule, active = well fitted cell-killing curve with a large enough effect in the repeat runs; inconclusive = weak or mixed curves, or effect the other way; inactive = flat fitted curve, though single readings scatter.
# Experiment: qHTS assay to identify small molecule agonists of the constitutive androstane receptor (CAR) signaling pathway - cell viability counter screen (AID 1224836); also: nearly all actives have a fitted effect of over 45% in size
# Details: HepG2-CYP2B6-hCAR viability, CellTiter-Fluor, 23 h, PK11195 added to every well; series mostly up to 92.4 µM
# From the text: U.S. Tox21 Program National Center for Advancing Translational Sciences [NCATS] NIH Chemical Genomics Center [NCGC] U.S. Environmental Protection Agency [EPA] National Institutes of Environmental Health Sciences [NIEHS] National Toxicology Program [NTP] U.S. Food and Drug Administration [FDA] Tox21 Assay Overview: The constitutive androstane receptor (CAR) is a nuclear receptor which regulates multiple drug metabolizing enzymes (DMEs) and transporters. Activating CAR will generally increase the transcription and subsequent translation of CYP2B6 and CYP3A4. These two DMEs represent about 50% of the drug metabolizing potential in the body. […] Recently, there have also been studies performed indicating CARs role in energy metabolism and cancer therapy. Therefore, inducing CARs activity could have a potential effect on diabetes and cancer. Identifying environmental toxins and compounds which modulate CAR, through the use of the Tox21 10K compound collection, will be an important step in determining the toxicity and potential therapeutic effects these factors will have on the human body. To differentiate true CAR agonists from cytotoxic substances, the assay is multiplexed with a cell viability assay.
# Tox21 Assay Protocol Summary: A double-stable (hCAR and CYP2B6-2.2kb) transfected cell line, derived from human hepatoma (HepG2) cells, was utilized for the duration of the quantitative high-throughput screens. The HepG2-CYP2B6-hCAR cells were dispensed at 2500 cells/4 uL/well in 1536-well white solid bottom plates using a Multidrop Combi. After the assay plates were incubated at 37 C/5% CO2 for 4 hrs, 23 nL of compounds at 15 concentrations (from 5-48 columns) or positive control (from 1 to 4 columns) were transferred to the assay plates using a Pintool station. One uL of PK11195 (final concentration = 0.75 uM) was added, using a Flying Reagent Dispenser, inside each well. After a 23 hr incubation period at 37 C/5% CO2, 1 uL of CellTiter-Fluor reagent was added into each well of the assay plates using a Flying Reagent Dispenser. The fluorescence intensity in the plates was then measured using a ViewLux plate reader.
# % is scaled to controls: 0 for no effect and ±100 for the full control effect.
Structure (SMILES),outcome,"viability change, negative = cytotoxic"
OCC1(CO)COCOC1,inactive,–
c1ccc2cnccc2c1,inactive,–
CC(=O)c1cc(C)oc1C,inactive,–
CC1(C)[C@H]2CC[C@](C)(C2)[C@H]1O,inactive,–
CCCCCCCCCCCCCCCCCC#N,inactive,–
N#Cc1ccccc1O,inactive,–
CC/C(C)=N\O[Si](C)(O/N=C(\C)CC)O/N=C(\C)CC,inactive,–
CCCc1ccc(O)cc1,inactive,–
c1ccc(B(c2ccccc2)c2ccccc2)cc1,inactive,–
CC1OCCC1=O (stereo not given),inactive,–
CC(Oc1cc(Cl)ccc1Cl)C(=O)O (stereo not given),inactive,–
Cc1ccc(C)c([N+](=O)[O-])c1,inactive,–
C=CCCCCCCCCC(=O)OCCCC,inactive,–
CCCSSCCC,inactive,–
C/C(=C1\CCOC(=O)S1)N(C=O)Cc1cnc(C)nc1N,inactive,–
CC(=O)CCc1ccc(OC(C)=O)cc1,inactive,–
CC(C)=CCC/C(C)=C/COC=O,inactive,–
Nc1nc(-c2ccccc2)c(Br)c(=O)[nH]1,inactive,–
O/N=C/C=N/O,inactive,–
COc1ccc(CCO)cc1,inactive,–

Structure (SMILES),outcome,"viability change, negative = cytotoxic"
CC(=O)C(C)O (stereo not given),inactive,–
O=S(=O)(O)c1ccc2c(N=Nc3ccc(S(=O)(=O)O)c4ccccc34)c(O)c(S(=O)(=O)O)cc2c1,–,-7.02% [at 8.39 µM]
O=C(Cl)c1ccccc1[N+](=O)[O-],inactive,–
CCC/C=C(\C=O)CC,inactive,–
ONc1ccccc1,inactive,–
CN1C[C@@H]2C[C@H]1CN2c1cc2c(cc1F)c(=O)c(C(=O)O)cn2C1CC1,–,-2.13% [at 19 µM]
CCC(C(=O)OCCN1CCOC(c2ccccc2)C1C)c1ccccc1 (stereo not given),inactive,–
CN(C)CCCO[C@@H]1[C@H]2OC(C)(C)O[C@H]2O[C@@H]1C(O)CO (stereo not given in full),inactive,–
Cc1cccc(Cl)c1,inactive,–
COP(=O)(O)OP(=O)(O)OC,inactive,–
OC[C@@H](O)C(O)[C@@H](O)CO (stereo not given in full),inactive,–
CC(S)C(C)S (stereo not given),inactive,–
NCc1ccc(S(N)(=O)=O)cc1,inactive,–
CC1(C)O[C@H]2CC(=O)OC[C@]23[C@H]2CC[C@@]4(C)[C@H](c5ccoc5)OC(=O)[C@H]5O[C@]54[C@]2(C)C(=O)C[C@@H]13,inactive,–
C=CCOC(=O)CCCCCC,inactive,–
CN(C)CCCCl,inactive,–
CCCCCCCCCCCCCCCCCCOCCO,–,-7.83% [at 19 µM]
CC(=O)OC(C)=O,inactive,–
CCCCSCCCC,inactive,–
C/C(CC(C)C)=N\O,inactive,–
